A selection: hits, their analogues and other compounds. The true share with any hit is near 1.5%.
PLC-beta3 inh = human PLC-beta3 inhibitors, primary screen, biochemical, fluorescence; AID 720704, 2013; inhibition, % at 12.2 µM; Purified PLC-beta3, fluorogenic substrate; hit rate 0.18% among 370,000; 1-phosphatidylinositol 4,5-bisphosphate phosphodiesterase beta-3 (Homo sapiens), Q01970; in the data active = inhibition above about 11%
sPLA2-III inh = human group III sPLA2 inhibitors, primary screen, biochemical, QFRET, BODIPY PC-A2 liposome substrate; QFRET BODIPY PC-A2 liposome hydrolysis, fluorescence; hit rate 0.56% among 370,000; inhibition, % at 12.2 µM;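 active = inhibition above mean plus 3 SD of compounds lying within the high and low control bounds, cut at about 19% in these data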
PLC-gamma1 inh = PLC-gamma1 enzyme inhibitors, primary screen, biochemical, fluorescence, purified enzyme; 1-phosphatidylinositol 4,5-bisphosphate phosphodiesterase gamma-1 (Homo sapiens), P19174; fluorogenic substrate; hit rate 0.84% among 370,000; inhibition, % at 12.2 µM
DAGLB inhibitor = DAGLB lipase inhibitors, primary screen, biochemical, fluorescence, HTS | Diacylglycerol lipase-beta (Homo sapiens), Q8NCG7 | HEK293T DAGLB membrane lysate, EnzChek fluorogenic substrate | inhibition, % at 5.17 µM | hit rate 0.059% among 340,000 | AID 504411, 2011; in the data active = inhibition above about 34%
Target sequence (Q8NCG7 whole entry, looked up): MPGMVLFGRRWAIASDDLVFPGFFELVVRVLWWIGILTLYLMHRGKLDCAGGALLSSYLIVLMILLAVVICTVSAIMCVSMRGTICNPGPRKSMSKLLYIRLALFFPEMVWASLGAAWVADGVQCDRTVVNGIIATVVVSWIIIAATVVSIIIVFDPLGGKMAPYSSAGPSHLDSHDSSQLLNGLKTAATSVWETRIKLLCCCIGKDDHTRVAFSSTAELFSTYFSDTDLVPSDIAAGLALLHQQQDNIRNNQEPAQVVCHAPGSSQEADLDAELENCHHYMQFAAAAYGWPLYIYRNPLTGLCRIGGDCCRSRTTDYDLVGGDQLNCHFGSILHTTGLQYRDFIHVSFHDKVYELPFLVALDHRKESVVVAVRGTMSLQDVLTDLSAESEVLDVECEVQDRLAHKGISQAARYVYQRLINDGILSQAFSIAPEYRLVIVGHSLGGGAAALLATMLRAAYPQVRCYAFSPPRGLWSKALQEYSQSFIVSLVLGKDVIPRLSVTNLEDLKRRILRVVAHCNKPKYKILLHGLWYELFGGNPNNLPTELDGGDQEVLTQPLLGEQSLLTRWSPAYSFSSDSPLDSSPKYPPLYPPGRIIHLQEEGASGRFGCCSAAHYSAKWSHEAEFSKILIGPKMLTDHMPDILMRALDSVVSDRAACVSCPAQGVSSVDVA
PLCg1 ctr = PLC-gamma1 enzyme inhibitors, counter-screen for PLC-beta3 inhibitor project, biochemical, fluorescence; shares compounds with PLC-gamma1 inh; purified PLC-gamma1, fluorogenic substrate; inhibition, % at 12.3 µM; hit rate 3.1% among 3,300; AID 743258, 2014
PLCbeta3 conf = PLC-beta3 inhibitor confirmation, biochemical, fluorescence, purified enzyme. shares compounds with PLC-gamma1 inh. fluorogenic substrate fluorescence. inhibition, % at 12.3 µM. hit rate 1% among 3,300. AID 743261, 2014; in the data active = inhibition above about 11%
sPLA2 confirm = human group III sPLA2 inhibitors, confirmation, biochemical, QFRET, triplicate; shares compounds with sPLA2-III inh; recombinant hGIII-sPLA2, BODIPY PC-A2 QFRET fluorescence; inhibition, % at 12.2 µM; hit rate 34% among 2,000;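 active = mean inhibition across triplicates above the hit cutoff set in the earlier primary screen, cut at about 19% in these data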
BODIPY interf = 535nm fluorescence optical interference, confirmation, artefact control for HGIII-sPLA2 inhibitor project, biochemical, QFRET. AID 743282, 2014. hit rate 8.5% among 2,000. BODIPY FL product fluorescence interference. shares compounds with sPLA2-III inh. inhibition, % at 12.2 µM;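 active = average inhibition above the solvent-only control mean plus 3 SD, cut at about 6% in these data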
535nm interf DR = 535nm fluorescence optical interference, dose response, artefact control for HGIII-sPLA2 inhibitor project, biochemical, QFRET; AID 743455, 2014; shares compounds with sPLA2-III inh; BODIPY FL product fluorescence interference, cell-free; IC50, µM; 240 tested, under 10 active;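 active = IC50 at or below 10 µM; inactive = IC50 above 10 µM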
Of the large screens only hits and unclear results are named; the others gave an inactive call (follow-up assays come after a bar, where shown). Rule as the data show it, unless noted: active = inhibition above about 9.5%; inactive = the rest.

C[n+]1c(-c2ccccc2)sc2ccccc21	none
Cc1ccc(OC(=O)N(C)C[C@H]2OCc3cnnn3CCCC(=O)N([C@H](C)CO)C[C@H]2C)cc1	none (no result: DAGLB inhibitor)
O=C1NCN(c2ccccc2)C12CCN(C(CCc1ccccc1)c1nnnn1C1CCCC1)CC2 (stereo not drawn)	PLC-gamma1 inh 11 (no result: DAGLB inhibitor) | PLCg1 ctr inactive | PLCbeta3 conf inactive
CC(C)Oc1ccc(C2(C#N)CC[N+](C)(C)CC2)cc1	sPLA2-III inh 22 | sPLA2 confirm inactive | BODIPY interf inactive
Brc1csc(N2CCNCC2)n1	none (no result: DAGLB inhibitor)
CCN1CCN(Cc2cccnc2)CC1	PLC-gamma1 inh 9.7 | PLCg1 ctr inactive | PLCbeta3 conf inactive
N#CC1c2ccccc2-n2nncc2CN1C(=O)c1cccnc1 (stereo not drawn)	none (no result: DAGLB inhibitor)
CC(C)(C)OC(=O)NCCCCC(N)[P+](=O)O (stereo not drawn)	none (no result: DAGLB inhibitor)
O=C(COc1ccccc1)N1CCN(CC2CC3C=CC2C3)CC1 (stereo not drawn)	PLC-gamma1 inh 16 | PLCg1 ctr inactive | PLCbeta3 conf inactive
CCOC(=O)c1sc(/N=C/c2c(O)n(-c3ccccc3)c(=O)[nH]c2=O)c(C#N)c1C	none
O=c1[nH]c(=S)n(Cc2ccc(F)cc2)c(O)c1C=NCc1cccnc1	PLC-gamma1 inh 11 | PLCg1 ctr inactive | PLCbeta3 conf inactive
CCN1CCN(Cc2ccc(OC(F)(F)F)cc2)CC1	none
CN1CC(C(=O)c2cccs2)C(c2ccc(Cl)cc2)C1 (stereo not drawn)	none
O=c1[nH]c(=O)n(Cc2ccco2)c(O)c1C=NCc1ccc2c(c1)OCO2	PLC-gamma1 inh 9.7 | PLCg1 ctr inactive | PLCbeta3 conf inactive
CC(=Nc1ccccc1N)c1c(O)n(C)c(=O)n(C)c1=O	sPLA2-III inh 20 | sPLA2 confirm inactive | BODIPY interf inactive
CN(C)c1ccc(/C=C/c2cc[n+](C)c3ccccc23)cc1	sPLA2-III inh 26 | sPLA2 confirm 33 | BODIPY interf inactive | 535nm interf DR inactive
CN=C1CN=C(c2ccc[nH]2)c2cc(Cl)ccc2N1	sPLA2-III inh 19 (no result: DAGLB inhibitor) | sPLA2 confirm inactive | BODIPY interf inactive
S=P(c1ccccc1)(c1ccccc1)c1cnc2ccccn12	none (no result: DAGLB inhibitor)
CC(=NCCc1ccccc1)c1c(O)n(C)c(=O)n(C)c1=O	none
CCCCOc1ccc(CCN)cc1Cl	none
CC12CC[C@H]3[C@@H](CCC4(O)C[C@H](O)CCC34/C=N/NC(=O)c3ccccc3O)C1(O)CCC2C1=CC(=O)OC1 (stereo partly drawn)	none
N=c1c2c(-c3ccccc3)c(-c3ccccc3)n(Cc3ccccc3)c2ncn1C1CCC(O)CC1 (stereo not drawn)	none (no result: DAGLB inhibitor)
O=C1NCN(c2ccccc2)C12CCN(C(c1ccccc1OC(F)(F)F)c1nnnn1C1CCCC1)CC2 (stereo not drawn)	PLC-gamma1 inh 11 (no result: DAGLB inhibitor) | PLCg1 ctr inactive | PLCbeta3 conf inactive
CN(C)c1ccc(/C=C/C=C/c2sc3ccccc3[n+]2C)cc1	sPLA2-III inh 21 | sPLA2 confirm 41 | BODIPY interf inactive | 535nm interf DR inactive
FC(F)(F)c1ccc(CNCCc2ccc3c(c2)OCO3)cc1	PLC-gamma1 inh 11 | PLCg1 ctr inactive | PLCbeta3 conf inactive
O=C1CN=C(c2ccc[nH]2)c2cc(Cl)ccc2N1	none
Cc1cc(C)cc(OCCOc2cccc(C=C3C(=O)NC(=O)NC3=O)c2)c1	none
O=C(NCCN1CCC2(CC1)C(=O)NCN2c1ccccc1)c1ccc(Cl)c(Cl)c1	none (no result: DAGLB inhibitor)
O=C(CN1C(=O)[C@@H](Cc2ccccc2)N=C(c2ccccc2)c2ccccc21)NC1CCCCC1	none (no result: DAGLB inhibitor)
Cc1ccc(OCC(=O)N2CCN(CC3CC4C=CC3C4)CC2)cc1 (stereo not drawn)	none
O=C1CC[C@@]2(O)[C@H]3Cc4ccc(O)c5c4[C@@]2(CCN3CC2CC2)C1O5 (stereo partly drawn)	none (no result: DAGLB inhibitor)
Cc1ccc(OCCOc2cccc(C=C3C(=O)NC(=O)NC3=O)c2)cc1	PLC-gamma1 inh 11 | PLCg1 ctr inactive | PLCbeta3 conf inactive
NS(=O)(=O)c1nc[nH]c1[N+](=O)[O-]	PLC-gamma1 inh 11 | PLCg1 ctr inactive | PLCbeta3 conf inactive
O=[N+]([O-])c1ccc(N2CCNCC2)cc1N1CCCCCC1	sPLA2-III inh 36 | sPLA2 confirm inactive | BODIPY interf inactive
CC12CC[C@H]3[C@@H](CCC4(O)C[C@H](O)CCC34/C=N/NC(=O)c3ccccc3F)C1(O)CCC2C1=CC(=O)OC1 (stereo partly drawn)	PLC-gamma1 inh 13 | PLCg1 ctr inactive | PLCbeta3 conf inactive
O=C(CN1C(=O)CN=C(c2ccccc2)c2cc(Cl)ccc21)NC1CCCCC1	none (no result: DAGLB inhibitor)
CCOC(=O)c1c(/N=C/c2c(O)n(-c3cccc(C)c3)c(=O)[nH]c2=O)sc2c1CCCC2	sPLA2-III inh 20 | sPLA2 confirm inactive | BODIPY interf inactive
CC[C@H](C)[C@@H]1OC(=O)[C@H](C(C)C)N(C)C(=O)[C@H](C(C)C)NC(=O)[C@@H](C)[C@@H](CCCC#CBr)OC(=O)[C@H](C(C)C)N(C)C(=O)C2CCCN2C1=O (stereo partly drawn)	none (no result: DAGLB inhibitor)
Cc1cc(NC(=O)CCl)nn1C	PLC-gamma1 inh 13 | PLCg1 ctr inactive | PLCbeta3 conf inactive
CN1c2ccc(Br)cc2[C@H]2NCC[C@H]2[C@H]1CO	none (no result: DAGLB inhibitor)
O=C(NCCN1CCC2(CC1)C(=O)NCN2c1ccccc1)C(c1ccccc1)c1ccccc1	none (no result: DAGLB inhibitor)
Clc1ccc(CNCCc2ccc3c(c2)OCO3)cc1	none
O=C(c1cccs1)C1CN2CCC1CC2 (stereo not drawn)	PLC-gamma1 inh 10 | PLCg1 ctr inactive | PLCbeta3 conf inactive
CC(C)Oc1ccc(CCN)cc1Cl	sPLA2-III inh 23 | sPLA2 confirm inactive | BODIPY interf inactive
Cc1ccccc1CCC[C@H](CC1CCCCC1)CN(C)C(=O)Oc1ccccc1	none (no result: DAGLB inhibitor)
O=c1[nH]c2ccccc2c(=O)n1-c1ccc(Cl)cc1Cl	PLC-beta3 inh 11 | PLCg1 ctr inactive | PLCbeta3 conf 14

Source: PubChem BioAssay
